Sampled rows, rich in hits. Any-hit rate of the full collection: about 1.1%.
NR5A2 inv ag = NR5A2 inverse agonism in reporter assay. inhibition, % at 3.6 µM. AID 602396. actives 0.13% (n = 360,000). HEK293T StAR-luciferase reporter, LRH-1 transfected, 24 h. O00482;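 active = inhibition above the mean inhibition of all tested compounds plus 3 SD, cut at about 73% in these data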
Target sequence (O00482 whole entry, looked up): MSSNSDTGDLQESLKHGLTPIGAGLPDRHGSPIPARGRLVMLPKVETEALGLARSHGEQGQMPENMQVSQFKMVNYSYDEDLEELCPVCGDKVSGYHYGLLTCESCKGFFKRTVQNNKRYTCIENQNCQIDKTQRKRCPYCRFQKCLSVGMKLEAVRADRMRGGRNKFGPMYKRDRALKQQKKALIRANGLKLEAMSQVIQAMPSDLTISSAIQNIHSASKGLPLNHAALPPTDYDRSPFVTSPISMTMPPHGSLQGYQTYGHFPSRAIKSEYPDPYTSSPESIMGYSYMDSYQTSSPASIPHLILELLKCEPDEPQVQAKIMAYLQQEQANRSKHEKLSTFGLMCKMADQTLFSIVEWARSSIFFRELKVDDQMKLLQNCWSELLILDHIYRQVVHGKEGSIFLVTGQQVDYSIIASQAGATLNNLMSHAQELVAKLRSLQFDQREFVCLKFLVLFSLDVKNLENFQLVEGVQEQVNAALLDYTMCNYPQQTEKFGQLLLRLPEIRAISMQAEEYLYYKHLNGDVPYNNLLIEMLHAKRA
GalR3 antagonist = antagonists of human GalR3 | HEK293 GalR3-CNG cAMP membrane potential fluorescence; galR3 body fused to GalR1 C-terminus | inhibition, % at 3 µM | actives 0.44% (n = 360,000) | AID 651719;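 active = inhibition above the screen-wide average plus 3 SD, cut at about 13% in these data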;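 also: forskolin and galanin both at EC90 stimulate the cells; cAMP rise reported by CNG channel membrane potential dye signal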
NR2F2 inh = NR2F2 (human) inhibition, primary screen. AID 686940. HEK293T NGFI-A luciferase reporter, luminescence. inhibition, % at 8.6 µM. actives 0.7% (n = 370,000). P24468;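 active = inhibition above a per-plate cutoff, mean inhibition of test wells between control levels plus 3 SD, cut at about 38% in these data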;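 also: cells cotransfected with COUP-TFII expression vector driving the NGFI-A reporter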
NCOA1 inh = inhibits human SRC1 coactivator. Q15788. HEK293 GAL4-SRC1 luciferase reporter, luminescence. inhibition, % at 3.6 µM. actives 0.12% (n = 360,000);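 active = inhibition above the campaign mean plus 3 SD, with each screening campaign given its own cutoff, cut at about 60% in these data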
SRC3 inh = human NCOA3 inhibition; Q9Y6Q9; HEK293 GAL4-SRC3 luciferase reporter, luminescence; inhibition, % at 3.6 µM; actives 0.17% (n = 360,000); AID 588352;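 active = inhibition above a per-campaign cutoff, the mean of all compounds plus 3 SD, cut at about 60% in these data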;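 also: higher means less SRC3-driven luciferase light from the GAL4 reporter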
NCOA2 inhibitor = human SRC2 (NCOA2) inhibition; HEK293 GAL4-SRC2 luciferase reporter, luminescence; inhibition, % at 9 µM; actives 0.17% (n = 370,000); AID 651957;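 active = inhibition above the mean inhibition of all tested compounds plus 3 SD, set per campaign, cut at about 52% in these data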
VP16 Luc counter = counter-screen for COUP-TFII antagonists: inhibitors of VP16 | shares compounds with NR2F2 inh | inhibition, % at 8.5 µM | HEK293 Gal4-VP16 luciferase reporter, luminescence | actives 25% (n = 2,500); in the data active = inhibition above about 13%
COUP-TFII conf = confirmation of human COUP-TFII (NR2F2) inhibitors | shares compounds with NR2F2 inh | HEK293 NGFI-A luciferase reporter, luminescence | inhibition, % at 8.5 µM | actives 45% (n = 2,500);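 active = mean inhibition over three repeats above a set limit taken from the earlier primary screen, cut at about 38% in these data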
A number is an active result; – = inactive; · = no result given.

SMILES	NR5A2 inv ag	GalR3 antagonist	NR2F2 inh	NCOA1 inh	SRC3 inh	NCOA2 inhibitor	VP16 Luc counter	COUP-TFII conf
Cc1cc2sc3ccc(C#CC4(O)CCCCC4)cc3c(=O)c2cc1C	78	–	89	88	87	82	89	109
C=C1C(=O)O[C@@H]2C[C@@H](C)[C@@H]3C=CC(=O)[C@@]3(C)[C@@H](OC(C)=O)[C@H]12	·	–	86	·	·	83	94	105
Cc1cc(Cl)ccc1N(CC(=O)N(C)Cc1ccccc1)S(C)(=O)=O	–	–	–	–	–	–	·	·
CN1c2ccccc2C(C)(C)[C@]12C=Cc1cc(O)ccc1O2	–	–	43	–	–	–	–	–
CCCCN(CCCNC(=O)c1ccc2c(c1)NC(=O)CN2C)c1ccccc1	–	–	44.5	–	–	–	–	–
COc1ccc(C(=O)Nc2ccc(C)cn2)c(OC)c1	–	–	55	–	–	56	14	–
CC(=O)c1cccc(NC(=O)c2ccc(CN3CCc4ccccc4C3)cc2)c1	–	–	–	–	–	–	·	·
Cc1cc(C(=O)CSc2nnc(-c3cccc(F)c3)n2N)c(C)n1Cc1ccc2c(c1)OCO2	–	–	43.7	–	–	–	–	–
O=C(CSc1cc(Cl)ccc1Cl)N/N=C/c1ccc[nH]1	·	·	56	·	·	·	–	38
S=c1[nH]nc(COc2ccccc2)n1/N=C/c1ccc(Br)s1	–	–	–	–	–	–	·	·
N=c1c2c(n(Cc3cccc(Cl)c3)c3c1CCC3)CCCC2	75	–	65	–	–	–	13	47
COc1cccc(CNc2nc3cc(-c4cnn(Cc5ccccc5)c4)sc3c(=O)n2C)c1	–	–	79	–	–	–	17	54
COCCN=c1scc(-c2ccc3c(c2)NC(=O)CO3)n1/N=C(\C)c1ccc(O)cc1	–	–	38	–	–	–	–	–
O=c1c2ccccc2cnn1-c1nc2ccccc2[nH]1	–	–	96	70	65	83	53	70
O=C(NCCc1cn2ccccc2n1)c1cc(COc2ccc3ncccc3c2)on1	–	–	64	–	–	–	–	83
CC(=O)NCCc1nc(-c2ccc(Cl)cc2)no1	–	–	–	–	–	–	·	·
O=C(Cc1ccccc1)c1ccc2c(c1)OCCO2	–	–	–	–	–	–	·	·
COC(=O)[C@@]12CCCCC3=C1N(CCC3)C(=O)[C@H]2CC(=O)NCCc1ccccc1OC	·	·	–	·	·	–	·	·
COc1ccc(NC(=O)Cn2cc(C(C)=O)c3ccccc32)cc1	–	–	48	–	–	–	–	–
CC(c1nccs1)N(C)C(=O)CCc1nnc(-c2ccc(-c3ccccc3)cc2)o1 (stereo not drawn)	–	–	–	–	–	–	·	·
O=C(Nc1ccc(F)cc1)Nc1cc(OCC(F)(F)F)cc(OCC(F)(F)F)c1	–	–	76	–	–	–	17	79
O=C(Nc1ccc(Oc2ccccc2)nc1)C1CCN(Cc2cccc(F)c2)CC1	–	–	–	–	–	–	·	·
COc1ccc2c(c1)sc(=NC(=O)CS(=O)(=O)c1ccc(F)cc1)n2C	–	–	–	–	–	–	·	·
Cn1c(=O)c2[nH]c(CCCCCCCc3nc4ccccc4[nH]3)nc2n(C)c1=O	–	–	54.6	–	–	–	–	–
OC1(c2ccccc2)CC(c2ccccc2)c2ccccc2O1 (stereo not drawn)	–	–	–	–	–	–	·	·
SMILES	NR5A2 inv ag	GalR3 antagonist	NR2F2 inh	NCOA1 inh	SRC3 inh	NCOA2 inhibitor	VP16 Luc counter	COUP-TFII conf
Nc1ccc(S(=O)(=O)N2CCc3ccccc32)cc1	–	–	–	–	–	–	·	·
COc1ccc(CC(=O)Nc2cc(S(=O)(=O)N3CCCCC3)ccc2C)cc1OC	–	–	60	–	–	–	–	48
CCN(CC)S(=O)(=O)c1ccc(/C=C/C(=O)Nc2ccc(F)cc2F)cc1	–	–	49.8	–	–	–	–	–
N#C/C(=N/Nc1ccc(OC(F)(F)F)cc1)C(N)=S	–	–	38	–	–	–	–	–
O=C(CCCSc1ccccc1)Nc1ccc(Cl)c(S(=O)(=O)N2CCOCC2)c1	–	–	40	–	–	–	–	–
Cc1ccc(S(=O)(=O)n2ccc3c(OCCOCCNCc4ccc(F)cc4)cccc32)cc1	–	–	43.0	–	–	–	–	–
COc1ccc2ccccc2c1/C=N\NC(=O)c1cccnc1	–	–	–	–	–	–	·	·
Fc1ccc(COc2ccc(Br)cc2CNCc2ccncc2)cc1	–	–	–	–	–	–	·	·
O=C(c1ccc(CSc2nc3ccncc3[nH]2)cc1)N1CCN(c2cccc(Cl)c2)CC1	–	·	78.2	–	–	–	–	50.8
O=c1c2ccccc2oc2ccc(C#CC3(O)CCCCC3)cc12	–	–	–	–	–	–	·	·
Nc1ccn([C@@H]2O[C@H](CO)[C@@H](O)[C@@H]2O)c(=O)n1	–	–	–	–	–	–	·	·
COc1ccc(C(=O)Nc2ccc(Cl)c(S(=O)(=O)N3CCOCC3)c2)cc1	–	–	58.6	–	–	–	–	–
CCOc1ccc(OCC)c(NC(=O)C2CCCN2S(=O)(=O)c2cccc3cccnc23)c1 (stereo not drawn)	–	–	40	–	–	–	–	–
Cc1cc(C(=O)COC(=O)c2ccncc2)c(C)n1Cc1ccco1	–	–	–	–	–	–	·	·
CC1CN(S(=O)(=O)c2cccc(C(=O)NCCCn3ccnc3)c2)CC(C)O1 (stereo not drawn)	–	–	–	–	–	–	·	·
Cc1cc(/C=C2/C(=O)NN(c3ccccc3)C2=O)c(C)n1-c1ccc(O)cc1	–	–	57	–	–	–	–	–
O=C(COc1ccc(Br)cc1)Nc1ccncc1	–	–	–	–	–	–	·	·
CCC(=O)NC(c1ccc(Cl)cc1Cl)c1ccc2cccnc2c1O (stereo not drawn)	–	–	–	–	–	–	·	·
CN1C(=O)NC(c2ccccc2)(C(F)(F)F)S/C1=C(/C#N)c1nnc(N2CCOCC2)n1-c1ccccc1 (stereo not drawn)	–	–	–	–	–	–	·	·
C(#Cc1ccccc1)C[N+]1(CC#Cc2ccccc2)CCCCC1	–	–	–	–	–	–	·	·
Cc1ccc(C(=O)Nc2cnc3ccccc3c2)cc1	–	–	71	–	–	72	24	48
COc1ccc(C2CC(O)(c3ccccc3)Oc3cc(OC)c(OC)c(OC)c32)cc1 (stereo not drawn)	–	–	–	–	–	–	·	·
COc1cccc(-c2nnc(SCc3cc(C)ccc3C)n2Cc2ccco2)c1	·	·	41	·	·	–	–	–

Compound activity as filed in PubChem BioAssay.
